Measured values published in PubChem BioAssay (EPA / NIEHS).
Active and inactive are the calls of the source. Rule for the calls: active = hit-call score of the fitted dose curve at least 0.9, where 1 is the maximum; inactive = score below 0.9.

tested on: not listed separately; test: ATG_CRE_CIS: Attagene CIS-FACTORIAL HepG2 Assay for human cAMP Responsive Element (CRE) binding protein 3 (AID 2282926); conditions: HepG2 CRE cis-reporter, Attagene multiplexed mRNA; actives raise or lower the signal
In short: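 HepG2 cells transiently transfected with cis-element-driven multiple reporter transcription units; CRE reporter mRNA measured 24 h after dosing by RT-PCR, 6-FAM labelling, HpaI digestion and capillary electrophoresis. Bidirectional fit versus DMSO baseline.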

Structure (SMILES)	outcome	AC50
CN(C1CCCCC1)C1CCCCC1	inactive	–
CCOP(=O)(OCC)OC(=CCl)c1ccc(Cl)cc1Cl	inactive	–
O=[N+]([O-])c1cccc2ccccc12	inactive	–
C#CCO	inactive	–
CCCCCCCCCCCCCl	inactive	–
CCCCCCCCBr	inactive	–
Cc1cccc(N=Nc2ccc(N(C)C)cc2)c1	inactive	–
C[C@]12CC[C@@H](O)C[C@@H]1CC[C@@H]1[C@@H]2CC[C@]2(C)C(=O)CC[C@@H]12	inactive	–
CCOc1cc(C=O)ccc1O	inactive	–
CC(C)N(C(=O)CCl)c1ccccc1	inactive	–
Cc1cc(C(F)(C(F)(F)F)C(F)(F)F)ccc1NC(=O)c1cccc(I)c1C(=O)NC(C)(C)CS(C)(=O)=O	inactive	–
CC(C)[C@H](C(=O)OC(C#N)c1cccc(Oc2ccccc2)c1)c1ccc(OC(F)F)cc1 (stereo partly drawn)	inactive	–
Cc1cccc(OP(=O)(Oc2cccc(C)c2)Oc2cccc(C)c2)c1	inactive	–
O=C(Cl)OCCOCCOC(=O)Cl	inactive	–
O=C(NC(=O)c1c(F)cccc1F)Nc1cc(Cl)c(Oc2ncc(C(F)(F)F)cc2Cl)c(Cl)c1	inactive	–
C=CC(=O)OCC(COC(=O)C=C)(COC(=O)C=C)COC(=O)C=C	inactive	–
C=CCCl	inactive	–
O=S(=O)(F)C(F)(F)C(F)(F)C(F)(F)C(F)(F)F	inactive	–
O=c1nc(O)n(Cl)c(=O)n1Cl	inactive	–
CCC[N+](CCC)(CCC)CCC	inactive	–

Structure (SMILES)	outcome	AC50
OC(c1ccc(Cl)cc1)(c1ccc(Cl)cc1)c1cccnc1	inactive	–
O=CCCl	–	24.7 µM (active)
O=S1OC[C@@H]2[C@H](CO1)[C@]1(Cl)C(Cl)=C(Cl)[C@@]2(Cl)C1(Cl)Cl (stereo partly drawn)	inactive	–
CCC[CH2][Sn]([Cl])([Cl])[CH2]CCC	–	0.947 µM (active)
C[C@H]1C(=O)O[C@@H]2CCN3CC=C(COC(=O)[C@](C)(O)[C@]1(C)O)[C@H]23	inactive	–
Brc1ccc(Oc2c(Br)cc(Br)cc2Br)c(Br)c1	inactive	–
Cc1cc(Cl)ccc1O	inactive	–
Nc1nc(=S)[nH][nH]1	inactive	–
CCC[CH2][Sn]([CH2]CCC)([CH2]CCC)[CH2]CCC	inactive	–
CC(C)CC(C)(c1ccc(O)cc1)c1ccc(O)cc1	inactive	–
C=CCc1ccccc1O	inactive	–
O=[N+]([O-])c1ccccc1O	inactive	–
COc1nn(C(=O)NS(=O)(=O)c2ccccc2OC(F)(F)F)c(=O)n1C	inactive	–
Clc1ccc(C(Cl)(Cl)Cl)cn1	inactive	–
CCCCN(CCCCO)N=O	inactive	–
CC(C)[C@@H](Nc1ccc(C(F)(F)F)cc1Cl)C(=O)OC(C#N)c1cccc(Oc2ccccc2)c1 (stereo partly drawn)	inactive	–
N#Cc1ccccc1N	inactive	–
C#CCOC(=O)/C=C(C)/C=C/CC(C)CCCC(C)C (stereo not drawn)	–	39.7 µM (active)
CCOP(=S)(OCC)SCS(=O)(=O)C(C)(C)C	inactive	–

target: CCAAT/enhancer-binding protein beta (Homo sapiens) (UniProt P17676); test: ATG_C_EBP_CIS: Attagene CIS-FACTORIAL HepG2 Assay for human CCAAT/Enhancer Binding Protein (C/EBP) beta (AID 2282927); conditions: HepG2 Attagene cis-factorial transcription factor reporter; actives raise or lower the signal
Sequence (P17676 whole entry, looked up): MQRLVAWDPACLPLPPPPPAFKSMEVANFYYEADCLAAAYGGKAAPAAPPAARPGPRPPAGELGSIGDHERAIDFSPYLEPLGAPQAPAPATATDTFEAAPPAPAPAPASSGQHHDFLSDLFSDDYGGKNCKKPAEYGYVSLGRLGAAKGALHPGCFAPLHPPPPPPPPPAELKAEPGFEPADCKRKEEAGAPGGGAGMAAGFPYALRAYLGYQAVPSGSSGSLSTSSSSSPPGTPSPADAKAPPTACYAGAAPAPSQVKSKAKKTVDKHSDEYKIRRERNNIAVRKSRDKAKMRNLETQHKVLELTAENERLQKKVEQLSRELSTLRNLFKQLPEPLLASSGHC
In short: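 Endogenous transcription factor activity in human liver HepG2 cells is inferred from induction of a CEBPB-linked reporter mRNA. Exposure lasts 24 h; activity is fitted in both directions relative to DMSO.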

Structure (SMILES)	outcome	AC50
CN(C1CCCCC1)C1CCCCC1	inactive	–
CCOP(=O)(OCC)OC(=CCl)c1ccc(Cl)cc1Cl	inactive	–
O=[N+]([O-])c1cccc2ccccc12	inactive	–
C#CCO	inactive	–
CCCCCCCCCCCCCl	inactive	–
CCCCCCCCBr	inactive	–
Cc1cccc(N=Nc2ccc(N(C)C)cc2)c1	inactive	–
C[C@]12CC[C@@H](O)C[C@@H]1CC[C@@H]1[C@@H]2CC[C@]2(C)C(=O)CC[C@@H]12	inactive	–
CCOc1cc(C=O)ccc1O	inactive	–
CC(C)N(C(=O)CCl)c1ccccc1	inactive	–
Cc1cc(C(F)(C(F)(F)F)C(F)(F)F)ccc1NC(=O)c1cccc(I)c1C(=O)NC(C)(C)CS(C)(=O)=O	inactive	–
CC(C)[C@H](C(=O)OC(C#N)c1cccc(Oc2ccccc2)c1)c1ccc(OC(F)F)cc1 (stereo partly drawn)	inactive	–
Cc1cccc(OP(=O)(Oc2cccc(C)c2)Oc2cccc(C)c2)c1	inactive	–
O=C(Cl)OCCOCCOC(=O)Cl	inactive	–
O=C(NC(=O)c1c(F)cccc1F)Nc1cc(Cl)c(Oc2ncc(C(F)(F)F)cc2Cl)c(Cl)c1	inactive	–
C=CC(=O)OCC(COC(=O)C=C)(COC(=O)C=C)COC(=O)C=C	inactive	–
C=CCCl	inactive	–
O=S(=O)(F)C(F)(F)C(F)(F)C(F)(F)C(F)(F)F	inactive	–
O=c1nc(O)n(Cl)c(=O)n1Cl	inactive	–
CCC[N+](CCC)(CCC)CCC	inactive	–

Structure (SMILES)	outcome	AC50
OC(c1ccc(Cl)cc1)(c1ccc(Cl)cc1)c1cccnc1	–	11.1 µM (active)
O=CCCl	–	25 µM (active)
O=S1OC[C@@H]2[C@H](CO1)[C@]1(Cl)C(Cl)=C(Cl)[C@@]2(Cl)C1(Cl)Cl (stereo partly drawn)	inactive	–
CCC[CH2][Sn]([Cl])([Cl])[CH2]CCC	–	0.33 µM (active)
C[C@H]1C(=O)O[C@@H]2CCN3CC=C(COC(=O)[C@](C)(O)[C@]1(C)O)[C@H]23	inactive	–
Brc1ccc(Oc2c(Br)cc(Br)cc2Br)c(Br)c1	inactive	–
Cc1cc(Cl)ccc1O	inactive	–
Nc1nc(=S)[nH][nH]1	inactive	–
CCC[CH2][Sn]([CH2]CCC)([CH2]CCC)[CH2]CCC	–	5.44 µM (active)
CC(C)CC(C)(c1ccc(O)cc1)c1ccc(O)cc1	inactive	–
C=CCc1ccccc1O	inactive	–
O=[N+]([O-])c1ccccc1O	inactive	–
COc1nn(C(=O)NS(=O)(=O)c2ccccc2OC(F)(F)F)c(=O)n1C	inactive	–
Clc1ccc(C(Cl)(Cl)Cl)cn1	inactive	–
CCCCN(CCCCO)N=O	inactive	–
CC(C)[C@@H](Nc1ccc(C(F)(F)F)cc1Cl)C(=O)OC(C#N)c1cccc(Oc2ccccc2)c1 (stereo partly drawn)	inactive	–
N#Cc1ccccc1N	inactive	–
C#CCOC(=O)/C=C(C)/C=C/CC(C)CCCC(C)C (stereo not drawn)	inactive	–
CCOP(=S)(OCC)SCS(=O)(=O)C(C)(C)C	inactive	–
